Values without a mark were called inactive. Calls of active or inactive are those of the source. Calls come from the whole dose curve; as a rule, active = well fitted activation curve with a large enough effect in the repeat runs; inconclusive = weak or mixed curves; inactive = flat fitted curve, though single readings scatter.
Assay: A CellTox Green Cytotoxicity Assay to monitor cytotoxicity in HEK293 cells - 0 hour (AID 1224869); note: nearly all actives have a fitted effect of over 50% in size
Conditions: CellTox Green fluorescence; series mostly up to 76.8 µM; cytotoxicity: at the top concentration
From the text: National Center for Advancing Translational Sciences [NCATS]
NIH Chemical Genomics Center [NCGC]
U.S. Environmental Protection Agency [EPA]
National Institutes of Environmental Health Sciences [NIEHS]
National Toxicology Program [NTP]
Cell-based models are critical for drug discovery. Determining the natural cytotoxic effects resulting from test compounds is an essential research activity. A CellTox Green Cytotoxicity Assay to monitor cytotoxicity in real time of continues cell culture during 40 hours of the compound treatment was used to screen Tox21 10K library compounds in Hek293 cells. CellTox Green Cytotoxicity Assay is a nonlytic, homogeneous, biofluorescent method to measure cytotoxicity in cell culture after experimental manipulation. The assay system uses a proprietary asymmetric cyanine dye that is excluded from viable cells but preferentially stains the dead cell's DNA. […] Viable cells produce no appreciable increases in fluorescence. Therefore, the fluorescence signal produced by the binding interaction with dead cell DNA is proportional to cytotoxicity.
The mixture of Hek293 cell suspension and reagents were dispensed at 600cells/6 ul/well in 1536-well tissue culture treated black solid bottom plates using a Multidrop dispenser. After the assay plates were incubated at a 37 C/5% CO2 incubator for 5 hours, 23 nL of compounds dissolved in DMSO, positive and negative controls was transferred to the assay plate by a pintool work station. The plates were incubated at 37 C for 40 hours. The fluorescence intensity were measured at 0h, 8h, 16h, 24h, 32h and 40h time points using ViewLux plate reader during compound treatment.
% is set by controls: 0 for no effect and ±100 for the full control effect; potency is the fitted concentration of half-maximal effect.

Structure (SMILES)	cytotoxicity	Potency
CC1(C)[C@@H](O)CC[C@]2(C)[C@H]3C(=O)C=C4[C@@H]5C[C@@](C)(C(=O)O)CC[C@]5(C)CC[C@@]4(C)[C@]3(C)CC[C@@H]12	-2.74%	
CCCCC(CC)CN1CN(CC(CC)CCCC)CC(C)(N)C1 (stereo not given)	3.36% [at 35.3 µM]	
Oc1ccccc1O		inactive
CC(C)(C)C1CCC(=O)CC1	2.38%	
Cc1c2ccccc2c(C)c2c1ccc1ccccc12		inactive
CC[C@H](C)COC(=O)/C=C/c1ccc(N=Cc2ccc(OC)cc2)cc1	-0.989%	
CC(=O)OCC=C(C)C	-0.958% [at 35.3 µM]	
O=c1oc2cc(O)ccc2c2oc3cc(O)ccc3c12	-3.91%	
CC1(C)CCC[C@]2(C)[C@H]3CC(=O)O[C@]3(C)CC[C@@H]12	7.83%	
CC(C)CCOC(=O)/C=C/c1ccccc1	-0.0667%	
Cc1cc(C(C)(C)C)cc(C)c1CC1=NCCN1	-6.02% [at 35.3 µM]	
OC12N=C(c3ccccc3)SC1Cc1cc(Cl)ccc12 (stereo not given)	-3.1%	
CCOC(=O)NNc1ccc(N(CC)CC(C)O)nn1 (stereo not given)	-6.63% [at 35.3 µM]	
CCCCCCCCCCC[C@@H](C[C@@H]1OC(=O)[C@H]1CCCCCC)OC(=O)[C@H](CC(C)C)NC=O	-9.87% [at 35.3 µM]	
CC(C)OC(=O)C(O)(CC(=O)O)CC(=O)O	1.13%	
CN(C)Cc1ccccc1O	15.3%	
CC1=Nc2ccccc2C1(C)C	-0.502%	
Cc1ccc(C)cc1	-3.32%	
C=CCn1c(=O)n(CC=C)c(=O)n(CC=C)c1=O	2.93%	
CNC(=O)c1ccccc1Sc1ccc2c(/C=C/c3ccccn3)n[nH]c2c1	19.4% [at 35.3 µM]	

Structure (SMILES)	cytotoxicity	Potency
O=C1CCCCCCCCCCCCCCCO1		24.5 µM (active)
O=C1c2ccccc2C(=O)N1SC1CCCCC1		inactive
CCCCOC(=O)CO	2.07%	
O=C(c1ccc(O)c(O)c1)c1ccc(O)cc1O	-0.806%	
CCCCCCCCCCOC(=O)c1ccccc1C(=O)OCCCCCCCC	-5.45%	
FC(F)(F)c1cccc(Cl)c1	-7.77%	
CC(C)(C)NSc1nc2ccccc2s1	-5.7%	
CC(C)(C)CC(C)(C)c1ccc(Nc2ccc(C(C)(C)CC(C)(C)C)cc2)cc1	3.78% [at 6.97 µM]	
C[C@@H](O)[C@H](N)C(=O)O	-4.33% [at 15.8 µM]	
CCOc1ccc2ccccc2c1C(=O)N[C@@H]1C(=O)N2[C@@H]1SC(C)(C)[C@@H]2C(=O)O	-0.952% [at 35.3 µM]	
Cl[Si](Cl)(c1ccccc1)c1ccccc1	10.7%	
CCO[C@@H]1O[C@H](C(COCc2ccccc2)OCc2ccccc2)[C@H](OCc2ccccc2)[C@H]1O (stereo not given in full)	0.569% [at 35.3 µM]	
CCCCCCOC(=O)C(C)CC (stereo not given)	-4.64%	
CCCCCCCC/C=C\CCCCCCCCN	0.821% [at 35.3 µM]	
O=C1CCc2ccc(OCCCCN3CCN(c4cccc(Cl)c4Cl)CC3)cc2N1	0.0382% [at 35.3 µM]	
CCCc1ccc(OCC(=O)N2CCN(C(=O)COc3ccc(CCC)cc3OC)CC2)c(OC)c1	9.59% [at 35.3 µM]	
CCCCCC/C=C\CCCCCCCC(=O)O	0.523%	
CCCCCCCCCCCCCC[N+](C)(C)Cc1ccccc1		inactive
Cc1cc(-n2nc3ccc(Cl)cc3n2)c(O)c(C(C)(C)C)c1	-11.2% [at 35.3 µM]	
CC(C)(C)c1ccc(C(O)CCCN2CCC(C(O)(c3ccccc3)c3ccccc3)CC2)cc1 (stereo not given)	4.69% [at 35.3 µM]	
